Measured values published in PubChem BioAssay (NCATS).
Where “and” joins values, the source holds several entries; their conditions need not be identical. Equal values may be shown once. Records with an inconclusive call do not appear. Where a structure was tested more than once in an assay, its records may differ in their call. Calls of active or inactive are those of the source. Calls come from the whole dose curve; as a rule, active = well fitted curve in the direction sought with a large enough effect; inconclusive = small, poorly fitted or top-dose-only effect, or another doubt; inactive = no such curve, though single readings can be large; an effect the other way counts as inactive or inconclusive.

Legend:
HEK293 = experiment: Cytotoxic Profiling of Annotated Libraries Using Quantitative High-Throughput Screening (AID 1296008); conditions: Five cell lines viability, CellTiter-Glo ATP luminescence, 48-72 h; max response: active compounds read low; note: nearly all actives have a fitted effect of over 60% in size
In short: (§1)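 Compounds were pin-transferred onto cells and incubated 48 or 72 hr at 37 degree Celsius, 95% humidity. CellTiter-Glo was added, plates sat 10 min at room temperature, then ATP-coupled luminescence was imaged as the viability read-out.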

HaCat [1] = experiment: as above; conditions: Five cell lines viability, CellTiter-Glo ATP luminescence, 48-72 h; max response: active compounds read low
In short: as §1

KB-3-1 = experiment: as above; conditions: Five cell lines viability, CellTiter-Glo ATP luminescence, 48-72 h; max response: active compounds read low
In short: as §1

NIH3T3 [2] = experiment: as above; conditions: Five cell lines viability, CellTiter-Glo ATP luminescence, 48-72 h; max response: active compounds read low
In short: as §1

MCC-26 = experiment: qHTS assay to identify novel small-molecules to repurpose for Merkel cell carcinoma treatment (AID 1296009); conditions: MCC and control cell lines, CellTiter-Glo viability, 72 h; series mostly up to 46 µM; note: nearly all actives have a fitted effect of over 60% in size
In short: (§2)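 Luminescence from CellTiter-Glo, read 10 min after addition at room temperature, reported viability following a 72 hr, 37 degree celsius treatment with NPC or MIPE compounds in titration; values normalized to plate controls.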

WaGa = experiment: as above; conditions: MCC and control cell lines, CellTiter-Glo viability, 72 h; series mostly up to 46 µM
In short: as §2

MCC-13 = experiment: as above; conditions: MCC and control cell lines, CellTiter-Glo viability, 72 h; series mostly up to 46 µM
In short: as §2

MKL-1 = experiment: as above; conditions: MCC and control cell lines, CellTiter-Glo viability, 72 h; series mostly up to 46 µM
In short: as §2

C33A = experiment: Primary qHTS to identify gynecologic anti-cancer compounds using libraries of approved drugs and bioactive compounds (AID 1345084); conditions: Gynecologic cancer cell panel viability, ATPlite luminescence, 48 h; series mostly up to 57.5 µM; note: nearly all actives have a fitted effect of over 55% in size
In short: (§3)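 Cells, 1,000 per well, plated 16 h, then exposed 48 h at 37 C to compounds. Viability by ATPlite luminescence after 15 min at room temperature.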

Es-2 = experiment: as above; conditions: Gynecologic cancer cell panel viability, ATPlite luminescence, 48 h; series mostly up to 57.5 µM
In short: as §3

HeLa = experiment: as above; conditions: Gynecologic cancer cell panel viability, ATPlite luminescence, 48 h; series mostly up to 57.5 µM
In short: as §3

Hek293T = experiment: as above; conditions: Gynecologic cancer cell panel viability, ATPlite luminescence, 48 h, control line for the selectivity index; series mostly up to 57.5 µM
In short: as §3

HACAT [3] = experiment: qHTS assay to identify novel small-molecules to repurpose for Merkel cell carcinoma treatment (AID 1296009); conditions: MCC and control cell lines, CellTiter-Glo viability, 72 h; series mostly up to 44.8 µM; note: nearly all actives have a fitted effect of over 60% in size
In short: as §2

UISO = experiment: as above; conditions: MCC and control cell lines, CellTiter-Glo viability, 72 h; series mostly up to 46 µM
In short: as §2

MKL-2 = experiment: as above; conditions: MCC and control cell lines, CellTiter-Glo viability, 72 h; series mostly up to 46 µM
In short: as §2

NIH3T3 [4] = experiment: as above; conditions: MCC and control cell lines, CellTiter-Glo viability, 72 h; at 44.8 µM (top of the series) unless noted
In short: as §2

CAOV3 = experiment: Primary qHTS to identify gynecologic anti-cancer compounds using libraries of approved drugs and bioactive compounds (AID 1345084); conditions: Gynecologic cancer cell panel viability, ATPlite luminescence, 48 h; series mostly up to 57.5 µM; note: nearly all actives have a fitted effect of over 55% in size
In short: as §3

CASKI = experiment: as above; conditions: Gynecologic cancer cell panel viability, ATPlite luminescence, 48 h; series mostly up to 57.5 µM
In short: as §3
% is set by controls: 0 for no effect and ±100 for the full control effect; potency is the fitted concentration of half-maximal effect.

COc1cc(OC2CCN(C)CC2)ccc1Nc1ncc2c(n1)n(C1CCCC1)c(=O)n2C
inactive: Potency (MCC-26)
active: Potency (HEK293) 3.72 µM | Potency (HaCat [1]) 13.2 µM | Potency (KB-3-1) 4.18 µM | Potency (NIH3T3 [2]) 18.7 µM | Potency (WaGa) 23.5 µM

Cc1c(NC(=O)OC[C@@H]2COCCN2)cn2ncnc(Nc3ccc4c(cnn4Cc4cccc(F)c4)c3)c12
inactive: max response (KB-3-1) -29.5% | max response (NIH3T3 [2]) 3.43% | Potency (MCC-13) | Potency (MCC-26) | Potency (MKL-1) | Potency (WaGa) | Potency (C33A) | Potency (Es-2) | Potency (HeLa) | Potency (Hek293T)
active: Potency (HEK293) 14.8 µM and 23.1 µM | Potency (HaCat [1]) 4.69 µM and 2.91 µM | Potency (NIH3T3 [2]) 20.9 µM

COC(=O)Nc1nc2ccc(C(=O)c3ccc(F)cc3)cc2[nH]1
active: Potency (HEK293) 590 nM and 820 nM | Potency (KB-3-1) 833 nM and 1.46 µM | Potency (Es-2) 8.91 µM | Potency (HeLa) 3.98 µM
inactive: outcome (HaCat [1]) | Potency (HACAT [3]) | Potency (C33A)

COc1ccc(C(=O)CC2(O)C(=O)Nc3c(Cl)ccc(Cl)c32)cc1 (configuration not stated)
inactive: Potency (C33A)
active: Potency (HaCat [1]) 4.11 µM | Potency (KB-3-1) 3.72 µM and 5.17 µM | Potency (NIH3T3 [2]) 9.35 µM and 2.91 µM | Potency (UISO) 5.26 µM | Potency (HeLa) 14.1 µM

CC(C)c1ccccc1Cc1cc(C(=O)Nc2ccc(S(=O)(=O)c3ccccc3C(C)(C)C)cc2)c(O)c(O)c1O
inactive: Potency (MCC-26) | Potency (MKL-2)
active: Potency (KB-3-1) 8.33 µM | Potency (MKL-1) 26.4 µM

Cc1cnc(-c2cnc(NCCNc3ccc(C#N)cn3)nc2-c2ccc(Cl)cc2Cl)[nH]1
inactive: max response (HEK293) -23.2% and -27.2% | outcome (HaCat [1]) | max response (KB-3-1) -14.7% and -1.89% | outcome (NIH3T3 [2]) | Potency (HACAT [3]) | Potency (MCC-26) | Potency (MKL-1) | Potency (MKL-2) | outcome (NIH3T3 [4]) | Potency (WaGa) | Potency (CAOV3) | Potency (CASKI) | Potency (Es-2) | Potency (Hek293T)

Cc1cc(Nc2cc(N3CCN(C)CC3)nc(Sc3ccc(NC(=O)C4CC4)cc3)n2)n[nH]1
active: Potency (HEK293) 7.43 µM and 7.31 µM | Potency (HaCat [1]) 6.62 µM | Potency (KB-3-1) 8.33 µM and 8.2 µM | Potency (NIH3T3 [2]) 16.6 µM and 20.6 µM
inactive: Potency (MKL-2) | Potency (UISO) | Potency (C33A) | Potency (Es-2)

O=C(O)c1ccc2cc(-c3ccc(O)c(C45CC6CC(CC(C6)C4)C5)c3)ccc2c1
active: Potency (HEK293) 1.87 µM | Potency (NIH3T3 [2]) 1.66 µM | Potency (MCC-13) 2.64 µM | Potency (MCC-26) 2.96 µM | Potency (MKL-1) 2.35 µM | Potency (UISO) 1.18 µM | Potency (WaGa) 2.35 µM
inactive: max response (KB-3-1) 7.83%

CC(C)(C)NC(=O)[C@H]1CN(Cc2cccnc2)CCN1C[C@@H](O)C[C@@H](Cc1ccccc1)C(=O)N[C@H]1c2ccccc2C[C@H]1O
inactive: max response (KB-3-1) -44.5% | Potency (MCC-13) | Potency (MCC-26) | Potency (MKL-1) | Potency (UISO) | Potency (WaGa)

CC(C)c1noc(N2CCC(COc3ccc(-c4ccc(S(C)(=O)=O)cc4)nc3)CC2)n1
inactive: max response (HaCat [1]) -15.4% and 4.61% | max response (NIH3T3 [2]) -1.13% and 3.22% | Potency (MCC-13) | Potency (MCC-26) | Potency (MKL-1) | Potency (MKL-2) | Potency (C33A) | Potency (CAOV3) | Potency (CASKI) | Potency (Es-2) | Potency (HeLa)
active: Potency (HEK293) 7.43 µM and 8.2 µM

C[C@]1(CO)CN(c2cc(C(=O)Nc3ccc4c(c3)-c3c(c(C(N)=O)nn3-c3ccc(F)cc3)CC4)c(Cl)cn2)C[C@@]1(C)CO
active: Potency (HaCat [1]) 13.2 µM | Potency (UISO) 9.35 µM | Potency (WaGa) 18.7 µM
inactive: max response (KB-3-1) -15.8% | max response (NIH3T3 [2]) -26% | Potency (HeLa) | Potency (Hek293T)

Nc1ccc(S(=O)(=O)Nc2ncccn2)cc1
inactive: Potency (HACAT [3]) | Potency (MCC-13) | Potency (MCC-26) | Potency (MKL-1) | Potency (MKL-2) | outcome (NIH3T3 [4]) | Potency (UISO) | Potency (WaGa)

c1nc2nc(Nc3ccc(N4CCOCC4)cc3)nc(NC3CCCCC3)c2[nH]1
active: Potency (HaCat [1]) 2.64 µM and 2 µM | Potency (KB-3-1) 4.18 µM | Potency (NIH3T3 [2]) 1.48 µM and 2.24 µM | Potency (MKL-2) 16.6 µM | Potency (HeLa) 2.82 µM
inactive: Potency (C33A) | Potency (Es-2) | Potency (Hek293T)

CC(C)(O)CCc1ccc(OCc2cc(-c3cccc(OC(F)F)c3)c3ncccc3c2)cc1
inactive: outcome (HaCat [1]) | max response (NIH3T3 [2]) 4.85% | Potency (HACAT [3]) | Potency (MCC-13) | Potency (MCC-26) | Potency (MKL-1) | Potency (MKL-2) | Potency (UISO) | Potency (WaGa) | Potency (C33A) | Potency (CAOV3) | Potency (CASKI) | Potency (Es-2) | Potency (HeLa) | Potency (Hek293T)
